# Test results taken from PMC7862700, “An all-to-all approach to the identification of sequence-specific readers for epigenetic DNA modifications on cytosine”.
# Legend:
# Assay in all cases: DAPPL (digital affinity profiling via proximity ligation, sequencing); 10 mM Tris-HCl pH 7.5, 50 mM NaCl, 1 mM DTT, 4% glycerol, room temperature, 30 min; GST-TFs on glutathione beads, 16-mer random dsDNA library, 0.1% formaldehyde crosslink after washing; high values mean tight binding
# [1] = molecular target: T1, FEV (Homo sapiens, UniProt Q99581 1-238); conditions: protein: recombinant; tags: N-terminal GST; dsDNA, one strand shown
# T1 sequence: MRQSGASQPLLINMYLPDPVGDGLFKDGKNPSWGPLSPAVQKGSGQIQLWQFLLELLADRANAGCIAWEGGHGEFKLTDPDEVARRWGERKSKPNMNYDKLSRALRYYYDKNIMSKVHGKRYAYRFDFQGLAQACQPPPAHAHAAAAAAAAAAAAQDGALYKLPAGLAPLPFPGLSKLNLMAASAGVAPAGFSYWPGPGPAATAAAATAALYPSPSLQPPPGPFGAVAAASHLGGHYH
# Outline: (§1)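 Binding signal is each hexamer's read frequency for a factor divided by its frequency in the tag-only sample. The factors were GST-fused human transcription factors from yeast, captured on glutathione beads, DNA-barcoded and pooled with that sample. Pools were incubated with 200 nmole of a random double-stranded 16-mer DNA library in Tris/NaCl/DTT/glycerol buffer at room temperature for 30 min, then washed, crosslinked with 0.1% formaldehyde, proximity-ligated with BsaI/T4 ligase (1 h, 37 °C), PCR-amplified and sequenced on an Illumina NextSeq500.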
# [2] = molecular target: ETV5 (Homo sapiens, UniProt P41161 1-510); conditions: protein: recombinant; tags: N-terminal GST; dsDNA, one strand shown
# Chain of ETV5 (P41161 whole entry): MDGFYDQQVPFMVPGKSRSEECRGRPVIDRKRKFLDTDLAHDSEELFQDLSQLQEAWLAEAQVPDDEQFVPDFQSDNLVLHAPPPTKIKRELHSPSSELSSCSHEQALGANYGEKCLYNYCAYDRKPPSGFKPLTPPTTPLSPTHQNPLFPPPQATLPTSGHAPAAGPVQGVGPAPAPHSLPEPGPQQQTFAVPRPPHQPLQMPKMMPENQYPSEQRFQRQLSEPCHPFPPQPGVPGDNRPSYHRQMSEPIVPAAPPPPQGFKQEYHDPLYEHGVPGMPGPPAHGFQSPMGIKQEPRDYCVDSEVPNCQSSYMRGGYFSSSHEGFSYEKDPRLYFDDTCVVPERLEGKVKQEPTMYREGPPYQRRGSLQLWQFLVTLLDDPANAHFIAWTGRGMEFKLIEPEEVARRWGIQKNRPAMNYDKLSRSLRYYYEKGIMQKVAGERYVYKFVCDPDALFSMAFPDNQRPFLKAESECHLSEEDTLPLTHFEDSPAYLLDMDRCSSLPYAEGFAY
# Outline: as §1
# [3] = molecular target: HSF1 (Homo sapiens, UniProt Q00613 1-529); conditions: protein: recombinant; tags: N-terminal GST; chain copies: 3; dsDNA, one strand shown
# Chain of HSF1 (Q00613 whole entry): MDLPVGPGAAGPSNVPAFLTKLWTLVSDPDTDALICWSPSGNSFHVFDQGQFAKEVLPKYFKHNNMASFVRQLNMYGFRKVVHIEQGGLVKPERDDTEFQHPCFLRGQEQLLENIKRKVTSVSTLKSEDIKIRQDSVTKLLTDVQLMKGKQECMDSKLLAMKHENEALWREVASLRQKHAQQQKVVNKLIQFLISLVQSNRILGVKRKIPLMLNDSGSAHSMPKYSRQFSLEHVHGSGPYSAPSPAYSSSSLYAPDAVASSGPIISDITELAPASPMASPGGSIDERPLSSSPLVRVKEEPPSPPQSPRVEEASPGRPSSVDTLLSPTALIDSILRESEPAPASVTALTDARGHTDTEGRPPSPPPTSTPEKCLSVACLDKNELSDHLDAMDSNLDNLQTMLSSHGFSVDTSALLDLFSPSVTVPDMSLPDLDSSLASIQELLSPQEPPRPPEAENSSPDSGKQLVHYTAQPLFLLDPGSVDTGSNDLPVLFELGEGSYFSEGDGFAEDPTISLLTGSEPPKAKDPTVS
# Outline: as §1
# [4] = molecular target: T2, SPIC (Homo sapiens, UniProt Q8N5J4 1-248); conditions: protein: recombinant; tags: N-terminal GST; dsDNA, one strand shown
# T2 sequence: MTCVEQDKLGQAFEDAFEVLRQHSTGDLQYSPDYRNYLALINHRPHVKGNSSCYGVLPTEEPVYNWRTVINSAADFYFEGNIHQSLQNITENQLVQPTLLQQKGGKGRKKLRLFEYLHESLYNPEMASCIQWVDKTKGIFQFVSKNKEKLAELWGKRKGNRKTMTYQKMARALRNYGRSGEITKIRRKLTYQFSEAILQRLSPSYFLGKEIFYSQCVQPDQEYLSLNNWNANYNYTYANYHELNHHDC
# Outline: as §1
# [5] = molecular target: ELF4 (Homo sapiens, UniProt Q99607 1-663); conditions: protein: recombinant; tags: N-terminal GST; dsDNA, one strand shown
# Chain of ELF4 (Q99607 whole entry): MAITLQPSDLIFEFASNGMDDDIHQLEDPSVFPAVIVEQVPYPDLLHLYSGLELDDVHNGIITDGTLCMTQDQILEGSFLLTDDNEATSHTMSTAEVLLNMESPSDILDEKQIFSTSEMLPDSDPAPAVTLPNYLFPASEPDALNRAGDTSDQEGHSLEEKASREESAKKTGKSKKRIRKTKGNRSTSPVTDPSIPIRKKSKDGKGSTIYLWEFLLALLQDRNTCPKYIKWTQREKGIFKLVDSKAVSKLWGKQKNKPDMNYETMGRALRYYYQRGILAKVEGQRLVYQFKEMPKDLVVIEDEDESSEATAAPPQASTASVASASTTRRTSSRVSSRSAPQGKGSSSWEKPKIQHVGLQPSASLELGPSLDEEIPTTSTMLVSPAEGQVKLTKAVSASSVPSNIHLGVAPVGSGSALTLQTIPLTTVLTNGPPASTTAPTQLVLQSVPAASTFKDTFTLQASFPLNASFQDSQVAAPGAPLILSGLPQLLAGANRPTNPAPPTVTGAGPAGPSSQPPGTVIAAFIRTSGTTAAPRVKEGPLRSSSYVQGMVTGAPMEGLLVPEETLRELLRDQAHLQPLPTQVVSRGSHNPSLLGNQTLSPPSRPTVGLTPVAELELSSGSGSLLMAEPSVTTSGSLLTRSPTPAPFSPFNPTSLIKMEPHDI
# Outline: as §1
# [6] = molecular target: T3, ELK4 (Homo sapiens, UniProt P28324-2 1-405); conditions: protein: recombinant; tags: N-terminal GST; dsDNA, one strand shown
# T3 sequence: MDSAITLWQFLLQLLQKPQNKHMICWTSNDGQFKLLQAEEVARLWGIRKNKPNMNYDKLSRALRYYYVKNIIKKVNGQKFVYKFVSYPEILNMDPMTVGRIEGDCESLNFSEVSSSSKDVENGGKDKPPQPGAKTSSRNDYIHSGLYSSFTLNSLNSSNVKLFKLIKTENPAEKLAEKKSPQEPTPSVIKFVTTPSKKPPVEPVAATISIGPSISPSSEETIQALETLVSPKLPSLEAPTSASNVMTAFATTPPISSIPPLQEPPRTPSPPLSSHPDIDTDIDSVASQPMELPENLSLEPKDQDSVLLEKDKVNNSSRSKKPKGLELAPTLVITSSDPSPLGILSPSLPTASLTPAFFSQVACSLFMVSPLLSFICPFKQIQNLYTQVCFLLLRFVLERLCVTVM
# Outline: as §1
# [7] = molecular target: T4, ETV2 (Homo sapiens, UniProt O00321 1-342); conditions: protein: recombinant; tags: N-terminal GST; dsDNA, one strand shown
# T4 sequence: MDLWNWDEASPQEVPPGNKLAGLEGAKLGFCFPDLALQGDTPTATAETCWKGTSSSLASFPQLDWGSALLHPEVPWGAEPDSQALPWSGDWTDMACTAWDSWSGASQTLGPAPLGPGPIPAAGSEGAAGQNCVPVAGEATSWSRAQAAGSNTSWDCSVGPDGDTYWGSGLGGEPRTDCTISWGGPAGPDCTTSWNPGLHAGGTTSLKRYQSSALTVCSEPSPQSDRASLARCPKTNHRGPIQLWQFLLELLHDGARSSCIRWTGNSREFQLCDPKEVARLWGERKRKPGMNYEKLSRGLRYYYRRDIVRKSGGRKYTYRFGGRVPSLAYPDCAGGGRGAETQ
# Outline: as §1
# [8] = molecular target: T5, ELF3 (Homo sapiens, UniProt P78545 1-371); conditions: protein: recombinant; tags: N-terminal GST; dsDNA, one strand shown
# T5 sequence: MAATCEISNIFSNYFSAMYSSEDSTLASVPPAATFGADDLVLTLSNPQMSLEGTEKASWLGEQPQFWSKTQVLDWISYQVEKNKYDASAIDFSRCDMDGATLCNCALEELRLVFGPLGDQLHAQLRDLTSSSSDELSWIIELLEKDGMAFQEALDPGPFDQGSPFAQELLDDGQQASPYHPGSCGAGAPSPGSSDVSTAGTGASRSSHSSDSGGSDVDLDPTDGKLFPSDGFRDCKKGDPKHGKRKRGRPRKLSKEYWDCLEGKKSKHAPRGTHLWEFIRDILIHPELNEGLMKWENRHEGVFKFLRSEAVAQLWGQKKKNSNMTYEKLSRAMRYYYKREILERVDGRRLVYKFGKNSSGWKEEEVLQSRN
# Outline: as §1
# [9] = molecular target: CRX (Homo sapiens, UniProt O43186 1-299); conditions: protein: recombinant; tags: N-terminal GST; dsDNA, one strand shown
# Chain of CRX (O43186 whole entry): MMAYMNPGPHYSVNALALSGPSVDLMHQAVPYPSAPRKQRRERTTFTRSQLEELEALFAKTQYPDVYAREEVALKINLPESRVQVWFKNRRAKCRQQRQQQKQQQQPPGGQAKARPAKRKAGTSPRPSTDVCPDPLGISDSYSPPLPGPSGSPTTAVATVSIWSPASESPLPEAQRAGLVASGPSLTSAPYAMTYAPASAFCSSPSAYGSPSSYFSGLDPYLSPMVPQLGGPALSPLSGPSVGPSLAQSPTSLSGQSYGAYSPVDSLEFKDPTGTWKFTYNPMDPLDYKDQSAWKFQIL
# Outline: as §1
# [10] = molecular target: ETV1 (Homo sapiens, UniProt P50549 1-477); conditions: protein: recombinant; tags: N-terminal GST; dsDNA, one strand shown
# Chain of ETV1 (P50549 whole entry): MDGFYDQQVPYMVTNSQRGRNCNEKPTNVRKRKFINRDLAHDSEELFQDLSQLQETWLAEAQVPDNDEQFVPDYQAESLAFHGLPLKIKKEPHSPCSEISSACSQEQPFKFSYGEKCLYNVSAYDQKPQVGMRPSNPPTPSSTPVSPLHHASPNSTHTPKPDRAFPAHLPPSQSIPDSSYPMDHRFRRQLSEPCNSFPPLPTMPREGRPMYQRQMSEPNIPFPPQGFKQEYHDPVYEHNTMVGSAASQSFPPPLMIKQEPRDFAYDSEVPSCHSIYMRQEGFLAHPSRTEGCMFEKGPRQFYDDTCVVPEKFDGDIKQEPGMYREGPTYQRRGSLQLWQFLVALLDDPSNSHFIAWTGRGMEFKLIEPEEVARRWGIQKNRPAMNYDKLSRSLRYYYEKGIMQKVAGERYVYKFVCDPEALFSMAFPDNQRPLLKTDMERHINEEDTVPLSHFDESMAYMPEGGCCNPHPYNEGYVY
# Outline: as §1
# [11] = molecular target: T6, ERF (Homo sapiens, UniProt P50548 1-548); conditions: protein: recombinant; tags: N-terminal GST; dsDNA, one strand shown
# T6 sequence: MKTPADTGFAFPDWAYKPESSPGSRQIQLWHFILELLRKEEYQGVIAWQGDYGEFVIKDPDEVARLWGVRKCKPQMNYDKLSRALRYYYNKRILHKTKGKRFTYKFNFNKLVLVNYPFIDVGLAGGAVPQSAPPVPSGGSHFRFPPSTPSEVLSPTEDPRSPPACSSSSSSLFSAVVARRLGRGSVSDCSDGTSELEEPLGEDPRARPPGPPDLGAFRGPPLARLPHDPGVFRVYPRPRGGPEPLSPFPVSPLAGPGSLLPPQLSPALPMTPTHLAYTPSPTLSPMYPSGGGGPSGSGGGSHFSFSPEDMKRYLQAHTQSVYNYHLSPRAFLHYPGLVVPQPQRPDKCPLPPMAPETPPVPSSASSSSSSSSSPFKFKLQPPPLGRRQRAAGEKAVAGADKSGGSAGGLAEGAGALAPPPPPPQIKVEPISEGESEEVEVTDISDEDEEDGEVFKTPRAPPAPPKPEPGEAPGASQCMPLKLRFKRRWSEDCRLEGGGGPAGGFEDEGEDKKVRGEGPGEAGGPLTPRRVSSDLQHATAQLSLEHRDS
# Outline: as §1
# [12] = molecular target: T7, ETV3L (Homo sapiens, UniProt Q6ZN32 1-361); conditions: protein: recombinant; tags: N-terminal GST; dsDNA, one strand shown
# T7 sequence: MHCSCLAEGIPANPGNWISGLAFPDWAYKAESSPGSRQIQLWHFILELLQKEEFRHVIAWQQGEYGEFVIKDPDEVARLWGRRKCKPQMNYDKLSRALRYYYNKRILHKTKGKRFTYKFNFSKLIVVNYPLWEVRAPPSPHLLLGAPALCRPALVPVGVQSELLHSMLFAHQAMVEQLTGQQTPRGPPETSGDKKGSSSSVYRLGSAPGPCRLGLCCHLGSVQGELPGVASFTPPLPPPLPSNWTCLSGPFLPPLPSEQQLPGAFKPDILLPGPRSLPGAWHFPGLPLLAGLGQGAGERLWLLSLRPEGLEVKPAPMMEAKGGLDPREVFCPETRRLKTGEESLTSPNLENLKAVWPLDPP
# Outline: as §1
# [13] = molecular target: T8, ETS2 (Homo sapiens, UniProt P15036 1-469); conditions: protein: recombinant; tags: N-terminal GST; dsDNA, one strand shown
# T8 sequence: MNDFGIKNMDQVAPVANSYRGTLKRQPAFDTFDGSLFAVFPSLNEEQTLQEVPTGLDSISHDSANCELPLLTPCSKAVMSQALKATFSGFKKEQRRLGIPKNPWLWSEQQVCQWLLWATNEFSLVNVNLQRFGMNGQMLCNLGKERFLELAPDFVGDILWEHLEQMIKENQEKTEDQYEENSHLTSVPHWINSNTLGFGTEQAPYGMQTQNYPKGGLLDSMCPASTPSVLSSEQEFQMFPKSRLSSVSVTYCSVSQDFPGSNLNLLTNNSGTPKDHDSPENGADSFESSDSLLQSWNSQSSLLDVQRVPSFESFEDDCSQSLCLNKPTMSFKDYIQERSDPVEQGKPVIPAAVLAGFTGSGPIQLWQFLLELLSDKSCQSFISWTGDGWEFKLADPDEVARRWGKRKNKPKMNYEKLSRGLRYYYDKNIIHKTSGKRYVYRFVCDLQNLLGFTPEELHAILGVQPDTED
# Outline: as §1
# [14] = molecular target: T9, SPDEF (Homo sapiens, UniProt O95238 1-335); conditions: protein: recombinant; tags: N-terminal GST; dsDNA, one strand shown
# T9 sequence: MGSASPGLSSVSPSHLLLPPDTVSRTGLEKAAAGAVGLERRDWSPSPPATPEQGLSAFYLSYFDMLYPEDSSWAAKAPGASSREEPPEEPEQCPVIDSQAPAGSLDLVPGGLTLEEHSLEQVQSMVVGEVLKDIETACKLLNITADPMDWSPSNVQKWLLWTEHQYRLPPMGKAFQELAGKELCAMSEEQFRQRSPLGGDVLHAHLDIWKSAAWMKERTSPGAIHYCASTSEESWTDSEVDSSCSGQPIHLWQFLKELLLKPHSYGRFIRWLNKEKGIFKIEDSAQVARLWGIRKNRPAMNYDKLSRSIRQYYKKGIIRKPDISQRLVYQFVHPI
# Outline: as §1
# [15] = molecular target: T10, ETV7 (Homo sapiens, UniProt Q9Y603 1-341); conditions: protein: recombinant; tags: N-terminal GST; dsDNA, one strand shown
# T10 sequence: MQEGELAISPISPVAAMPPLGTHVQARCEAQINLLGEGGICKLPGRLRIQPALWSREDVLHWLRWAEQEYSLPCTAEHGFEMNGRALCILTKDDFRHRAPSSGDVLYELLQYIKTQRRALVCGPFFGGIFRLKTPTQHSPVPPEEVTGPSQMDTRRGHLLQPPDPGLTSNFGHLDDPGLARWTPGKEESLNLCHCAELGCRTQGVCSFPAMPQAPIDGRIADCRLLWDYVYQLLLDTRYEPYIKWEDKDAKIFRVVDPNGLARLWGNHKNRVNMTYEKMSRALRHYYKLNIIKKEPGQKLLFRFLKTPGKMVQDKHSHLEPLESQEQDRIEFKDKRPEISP
# Outline: as §1
# [16] = molecular target: T11, ELF5 (Homo sapiens, UniProt Q9UKW6-2 1-255); conditions: protein: recombinant; tags: N-terminal GST; dsDNA, one strand shown
# T11 sequence: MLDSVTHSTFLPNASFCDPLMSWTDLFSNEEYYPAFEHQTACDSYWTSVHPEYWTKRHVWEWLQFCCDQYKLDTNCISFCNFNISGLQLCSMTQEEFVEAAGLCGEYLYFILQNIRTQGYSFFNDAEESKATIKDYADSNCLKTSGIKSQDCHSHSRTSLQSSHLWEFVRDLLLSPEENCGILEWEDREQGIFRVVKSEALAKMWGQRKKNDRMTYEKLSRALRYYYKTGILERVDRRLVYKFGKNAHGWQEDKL
# Outline: as §1
# [17] = molecular target: T12, ETV3 (Homo sapiens, UniProt P41162-2 1-143); conditions: protein: recombinant; tags: N-terminal GST; dsDNA, one strand shown
# T12 sequence: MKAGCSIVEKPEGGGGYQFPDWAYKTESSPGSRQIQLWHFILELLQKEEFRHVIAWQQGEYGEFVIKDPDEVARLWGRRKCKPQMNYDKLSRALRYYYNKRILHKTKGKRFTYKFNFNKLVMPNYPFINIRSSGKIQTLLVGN
# Outline: as §1
# [18] = molecular target: ETV6 (Homo sapiens, UniProt P41212 1-452); conditions: protein: recombinant; tags: N-terminal GST; dsDNA, one strand shown
# Chain of ETV6 (P41212 whole entry): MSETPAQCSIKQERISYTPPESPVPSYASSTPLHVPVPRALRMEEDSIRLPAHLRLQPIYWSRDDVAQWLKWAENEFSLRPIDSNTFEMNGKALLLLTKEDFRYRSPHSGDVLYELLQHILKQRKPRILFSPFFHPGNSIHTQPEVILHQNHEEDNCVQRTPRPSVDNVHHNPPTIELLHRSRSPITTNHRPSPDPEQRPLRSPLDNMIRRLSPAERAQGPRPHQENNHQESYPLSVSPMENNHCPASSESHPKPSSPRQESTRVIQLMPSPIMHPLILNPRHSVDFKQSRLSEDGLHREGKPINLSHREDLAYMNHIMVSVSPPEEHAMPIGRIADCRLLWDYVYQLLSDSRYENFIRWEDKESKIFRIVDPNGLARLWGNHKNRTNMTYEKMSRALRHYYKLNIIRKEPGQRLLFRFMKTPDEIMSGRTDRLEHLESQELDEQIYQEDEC
# Outline: as §1
sequence,measurement,setting,value
TTGTGT,binding signal,[1],"1.15 fold enrichment (6-mer frequency, TF over GST control)"
same,binding signal,[2],"1.14 fold enrichment (6-mer frequency, TF over GST control)"
same,binding signal,[3],"1.05 fold enrichment (6-mer frequency, TF over GST control)"
same,binding signal,[4],"1.04 fold enrichment (6-mer frequency, TF over GST control)"
same,binding signal,[5],"1.2 fold enrichment (6-mer frequency, TF over GST control)"
same,binding signal,[6],"1.28 fold enrichment (6-mer frequency, TF over GST control)"
same,binding signal,[7],"1.29 fold enrichment (6-mer frequency, TF over GST control)"
same,binding signal,[8],"1.14 fold enrichment (6-mer frequency, TF over GST control)"
same,binding signal,[9],"1.12 fold enrichment (6-mer frequency, TF over GST control)"
same,binding signal,[10],"1.09 fold enrichment (6-mer frequency, TF over GST control)"
same,binding signal,[11],"1.4 fold enrichment (6-mer frequency, TF over GST control)"
same,binding signal,[12],"1.15 fold enrichment (6-mer frequency, TF over GST control)"
same,binding signal,[13],"1.16 fold enrichment (6-mer frequency, TF over GST control)"
same,binding signal,[14],"1.26 fold enrichment (6-mer frequency, TF over GST control)"
same,binding signal,[15],"1.34 fold enrichment (6-mer frequency, TF over GST control)"
same,binding signal,[16],"1.16 fold enrichment (6-mer frequency, TF over GST control)"
same,binding signal,[17],"1.27 fold enrichment (6-mer frequency, TF over GST control)"
same,binding signal,[18],"1.19 fold enrichment (6-mer frequency, TF over GST control)"
